# From PubChem BioAssay
# Values joined by “and” are separate entries in the source; they are usually repeats but may differ in a detail not shown here. Equal entries are not always repeated.
# Test: viability loss with induced miR-34 in A549 – imaging, A549 dox-inducible miR-34, nuclei and caspase counts, primary screen (AID 1347080); also: test concentration not given here
# Conditions: A549 miR-34 inducible, Hoechst nuclei count, 48 h; measured here: total cells without miR-34 induction
row,SMILES,cell count
1,COC(=O)C[C@](O)(CCCC(C)(C)O)C(=O)O[C@@H]1C(OC)=C[C@]23CCCN2CCc2cc4c(cc2[C@H]13)OCO4,1550
2,CNCC[C@H](Oc1cccc2ccccc12)c1cccs1,11200
3,O=c1[nH]c(=O)n(C2CCCO2)cc1F (stereo unspecified),9180 and 8190 and 8820
4,CSc1nc2cc(Oc3cccc(Cl)c3Cl)c(Cl)cc2[nH]1,6080 and 8080
5,CN(C)CCc1c[nH]c2ccc(Cn3cncn3)cc12,7680 and 8720 and 13400
6,COc1ccc(C[C@H](C)NC[C@@H](O)c2ccc(O)c(NC=O)c2)cc1,8440
7,C[C@@H](c1ncncc1F)[C@](O)(Cn1cncn1)c1ccc(F)cc1F,9170
8,CC(=O)NC[C@H]1CN(c2ccc(N3CCOCC3)c(F)c2)C(=O)O1,9600 and 10500
9,CC(CCCCC(=O)Nc1ccc(C(F)(F)F)cc1)NCCc1cnc[nH]1 (stereo unspecified),10400 and 9060
10,CN/C(=C\[N+](=O)[O-])NCCSCc1csc(CN(C)C)n1,13100
11,CNCC[C@@H](Oc1ccccc1C)c1ccccc1,8710
12,Cc1cccc(CCN2CCC(C(=O)c3ccc(NS(C)(=O)=O)cc3)CC2)n1,10000 and 5630 and 9500
13,CN(C)CCOc1ccc(/C(=C(/CCCl)c2ccccc2)c2ccccc2)cc1,7040 and 6880
14,CC(C)(S)C(N)C(=O)O (stereo unspecified),11100 and 12600
15,CC[C@H]1OC(=O)[C@H](C)[C@@H](O[C@H]2C[C@@](C)(OC)[C@@H](O)[C@H](C)O2)[C@H](C)[C@@H](O[C@@H]2O[C@H](C)C[C@H](N(C)C)[C@H]2O)[C@](C)(O)C[C@@H](C)CN(C)[C@H](C)[C@@H](O)[C@]1(C)O,10500 and 11200
16,NCC(O)c1ccc(O)c(O)c1 (stereo unspecified),10800 and 8140
